Bioassay records (PubChem BioAssay)
This excerpt belongs to a sample that is enriched for hits.
U2OS ROS induce: cancer cell ROS induction. ROS induction (% of piperlongumine), % at 10 µM. U2OS ROS induction, H2DCF-DA fluorescence. actives 2% (n = 46,000); in the data active = ROS induction above about 79%, passing the limit was not always enough;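 also: 0% = DMSO vehicle median and 100% = reference compound median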
NOMO-1 viab: STK33 inhibitor candidate reducing NOMO-1 cell viability. inhibition, % (concentration not given with the values). actives 7.5% (n = 37,000). NOMO-1 AML viability, CellTiter-Glo luminescence, 72 h; in the data active = inhibition above about 80%
Numbers without * were called inactive.

What do the screens show for `C[C@@H]1CN([C@H](C)CO)C(=O)Cc2cc(NC(=O)Nc3ccc4c(c3)OCO4)ccc2O[C@H]1CN(C)Cc1ccc(Cl)c(Cl)c1`?
U2OS ROS induce: 11.1; NOMO-1 viab: 56.6

What do the screens show for `CC(C)NC(=O)Nc1ccc2c(c1)C(=O)N([C@H](C)CO)C[C@@H](C)[C@H](CN(C)Cc1ccc3c(c1)OCO3)O2`?
U2OS ROS induce: -10.3; NOMO-1 viab: 8.9

Results for C[C@@H]1CN([C@H](C)CO)C(=O)Cc2cc(NS(=O)(=O)c3cn(C)cn3)ccc2O[C@H]1CN(C)Cc1ccc(C(F)(F)F)cc1 ?
U2OS ROS induce: 11.7; NOMO-1 viab: 23.1

Results for O=C(COc1ccc(S(=O)(=O)N2CCOCC2)cc1)Nc1ccc2c(c1)OCCO2 ?
U2OS ROS induce: 5.7; NOMO-1 viab: 12.4

What do the screens show for `COc1cccc(-c2nnc(-c3ccccc3)o2)c1`?
U2OS ROS induce: 13.2

Results for O=C(Oc1c(CN2CCOCC2)cc(Cl)c2cccnc12)c1ccccc1Cl ?
U2OS ROS induce: -3.4

Results for C[C@@H]1CN([C@@H](C)CO)C(=O)c2cccc(NC(=O)Nc3ccc(C(F)(F)F)cc3)c2O[C@H]1CN(C)Cc1ccc(Oc2ccccc2)cc1 ?
U2OS ROS induce: 18.7; NOMO-1 viab: inconclusive

Results for CCOC(=O)c1nnn2c1nc(N(CC)CC)c1ccccc12 ?
U2OS ROS induce: 37.4; NOMO-1 viab: 7.6

How did C[C@H](CO)N1C[C@H](C)[C@@H](CN(C)Cc2ccc(C(F)(F)F)cc2)Oc2ccc(NS(=O)(=O)c3ccc(F)cc3)cc2C1=O do in these assays?
U2OS ROS induce: inconclusive; NOMO-1 viab: 34.8

What do the screens show for `C[C@@H]1CN([C@H](C)CO)C(=O)c2cccc(NC(=O)c3ccncc3)c2O[C@H]1CN(C)CC1CCCCC1`?
U2OS ROS induce: -9.1; NOMO-1 viab: 44.1

Results for C[C@@H]1CN([C@@H](C)CO)C(=O)Cc2cc(NC(=O)Nc3ccc(C(F)(F)F)cc3)ccc2O[C@@H]1CN(C)S(=O)(=O)c1cn(C)cn1 ?
U2OS ROS induce: -5.6; NOMO-1 viab: 111.9*

What do the screens show for `COc1ccc(NC(=O)Nc2cccc3c2O[C@@H](CN(C)Cc2ccccc2)[C@H](C)CN([C@H](C)CO)C3=O)cc1`?
U2OS ROS induce: 9.1; NOMO-1 viab: 117.0*

How did C[C@@H]1CN([C@@H](C)CO)C(=O)Cc2cc(NS(=O)(=O)c3cccs3)ccc2O[C@@H]1CN(C)Cc1ccc(-c2ccccc2)cc1 do in these assays?
U2OS ROS induce: 18.4; NOMO-1 viab: 52.6

What do the screens show for `COc1ccc(NC(=O)Nc2cccc3c2O[C@H](CN(C)Cc2ccc(C(F)(F)F)cc2)[C@H](C)CN([C@@H](C)CO)C3=O)cc1`?
U2OS ROS induce: 4.6; NOMO-1 viab: 47.1

How did Cc1noc(C)c1NC(=O)Nc1cccc2c1O[C@@H](CN(C)S(C)(=O)=O)[C@H](C)CN([C@H](C)CO)C2=O do in these assays?
U2OS ROS induce: 100.3*; NOMO-1 viab: 17.9

Results for COc1ccccc1OCC(=O)Nc1ccccc1C(=O)N1C(C)CCCC1C (stereo not drawn) ?
U2OS ROS induce: -1.3; NOMO-1 viab: -12.9

What do the screens show for `COc1ccc(CNC(=O)c2ccc(OC)cc2OC)cc1`?
U2OS ROS induce: -2.0

Results for CC(CC(O)C1OC1(C)C)[C@@H]1CCC2(C)C3=CCC4C(C)(C)C(=O)CCC4(C)C3CC[C@@]12C (stereo partly drawn) ?
U2OS ROS induce: 59.5; NOMO-1 viab: 101.4*

How did C[C@H](CO)N1C[C@H](C)[C@H](CN(C)Cc2ccc(Oc3ccccc3)cc2)Oc2c(NC(=O)Nc3cccc4ccccc34)cccc2C1=O do in these assays?
U2OS ROS induce: 53.2; NOMO-1 viab: 122.4*

How did C[C@H](CO)N1C[C@H](C)[C@H](CN(C)Cc2ccc(C(=O)Nc3ccccc3N)cc2)Oc2ccc(N(C)C)cc2C1=O do in these assays?
U2OS ROS induce: 21.2; NOMO-1 viab: 110.6*

How did C[C@@H]1CN([C@H](C)CO)C(=O)Cc2cc(NS(C)(=O)=O)ccc2O[C@@H]1CN(C)Cc1ccc(C(F)(F)F)cc1 do in these assays?
U2OS ROS induce: 29.7; NOMO-1 viab: 31.4

Results for C[C@H]1CN([C@@H](C)CO)C(=O)c2cc(N(C)C)ccc2O[C@H]1CN(C)Cc1ccc(C(=O)Nc2ccccc2N)cc1 ?
U2OS ROS induce: 12.6; NOMO-1 viab: 109.9*

Results for COc1ccc(CN(C)C[C@H]2Oc3c(NC(=O)Nc4ccc(OC)cc4)cccc3C(=O)N([C@@H](C)CO)C[C@H]2C)cc1 ?
U2OS ROS induce: -10.1; NOMO-1 viab: 14.3

How did N#CC1c2ccc(Br)cc2C=CC1c1ccccc1 (stereo not drawn) do in these assays?
U2OS ROS induce: -12.5

How did Cc1ccccc1NC(=O)COc1ccc(N2CC(C(N)=O)CC2=O)cc1 (stereo not drawn) do in these assays?
U2OS ROS induce: -10.9; NOMO-1 viab: -3.3

How did O=C(Oc1ccccc1OC(=O)c1ccccc1)c1ccccc1 do in these assays?
U2OS ROS induce: 29.0; NOMO-1 viab: 114.5*

What do the screens show for `COc1ccc(S(=O)(=O)N(C)C[C@@H]2OCCCC[C@@H](C)Oc3ccc(NC(=O)NC4CCCCC4)cc3C(=O)N([C@H](C)CO)C[C@@H]2C)cc1`?
U2OS ROS induce: 140.5*; NOMO-1 viab: 11.7

What do the screens show for `C[C@@H]1CN([C@@H](C)CO)C(=O)c2cccc(NC(=O)Nc3ccc(F)cc3)c2O[C@H]1CN(C)S(=O)(=O)c1ccc(Cl)cc1`?
U2OS ROS induce: 0.9; NOMO-1 viab: 24.1

What do the screens show for `COCCCNC(=O)[C@@]1(C)c2ccccc2C(=O)N(Cc2cc(C(F)(F)F)cc(C(F)(F)F)c2)[C@H]1c1ccc(CO)cc1`?
U2OS ROS induce: -2.7

How did C[C@@H]1CCCCO[C@@H](CN(C)Cc2ccncc2)[C@@H](C)CN([C@H](C)CO)C(=O)c2cc(NS(=O)(=O)c3cn(C)cn3)ccc2O1 do in these assays?
U2OS ROS induce: -2.5; NOMO-1 viab: -7.8

Results for C[C@H]1CN([C@@H](C)CO)C(=O)c2cc(NC(=O)Nc3ccc4c(c3)OCO4)ccc2O[C@@H]1CN(C)Cc1ccc(C(=O)O)cc1 ?
U2OS ROS induce: -4.2; NOMO-1 viab: 31.8

What do the screens show for `C=CCOC(=O)[C@H]1[C@@H]2C(=O)O[C@@H](c3ccccc3)[C@@H](c3ccccc3)N2[C@@H](c2ccc(OCCOC(=O)[C@@H]3C[C@@H]4C(=O)NCC(=O)N4[C@@H]3c3ccc(O)cc3)cc2)[C@]12C(=O)Nc1ccccc12`?
U2OS ROS induce: 115.7*

Results for C[C@H]1CN([C@@H](C)CO)C(=O)c2cccc(NC(=O)c3nc4ccccc4s3)c2O[C@H]1CN(C)Cc1ccccc1 ?
U2OS ROS induce: 11.5; NOMO-1 viab: 39.7

What do the screens show for `Oc1ccc(Br)cc1C=NCC12CCC3CC(CC(C3)C1)C2`?
U2OS ROS induce: -11.3; NOMO-1 viab: 89.6*

What do the screens show for `Cc1nn(C)c(C)c1CNC(=O)c1cnn2c1NC(c1ccc(Br)cc1)CC2C(F)(F)F` (stereo not drawn)?
U2OS ROS induce: -0.6; NOMO-1 viab: 23.9

What do the screens show for `O=C(Oc1ccccc1)c1cc2cc(Br)ccc2oc1=O`?
U2OS ROS induce: 5.5

Results for C[C@@H]1CN([C@H](C)CO)C(=O)c2cc(NS(=O)(=O)c3cn(C)cn3)ccc2O[C@H]1CN(C)S(=O)(=O)c1cn(C)cn1 ?
U2OS ROS induce: 15.3; NOMO-1 viab: -11.1

How did C[C@@H]1CN([C@H](C)CO)C(=O)c2cccc(NS(C)(=O)=O)c2O[C@H]1CN(C)Cc1ccc(-c2ccccc2)cc1 do in these assays?
U2OS ROS induce: 1.6; NOMO-1 viab: -7.2

Results for C[C@@H]1CN([C@H](C)CO)C(=O)c2cccc(N(C)C)c2O[C@H]1CN(C)Cc1ccc(-c2ccccc2)cc1 ?
U2OS ROS induce: -1.1; NOMO-1 viab: 86.5*

Results for Cc1noc(C)c1S(=O)(=O)Nc1ccc2c(c1)C(=O)N([C@@H](C)CO)C[C@@H](C)[C@@H](CN(C)Cc1ccc(Cl)c(Cl)c1)O2 ?
U2OS ROS induce: 33.3; NOMO-1 viab: 81.7*

What do the screens show for `C[C@@H]1CN([C@H](C)CO)C(=O)Cc2cc(N(C)C)ccc2O[C@@H]1CN(C)Cc1ccncc1`?
U2OS ROS induce: -7.9; NOMO-1 viab: 5.3

What do the screens show for `C[C@@H]1CCCCO[C@H](CN(C)Cc2ccc(C(=O)O)cc2)[C@@H](C)CN([C@H](C)CO)C(=O)c2cc(NC(=O)Nc3ccc4c(c3)OCO4)ccc2O1`?
U2OS ROS induce: 0.9; NOMO-1 viab: 1.6

Results for COc1ccc(CN(C)C[C@@H]2OCCCC[C@@H](C)Oc3ccc(NC(=O)c4ccncc4)cc3C(=O)N([C@H](C)CO)C[C@@H]2C)cc1 ?
U2OS ROS induce: 11.6; NOMO-1 viab: 3.5

How did CCCN1C(=O)C(O)(CC(=O)c2ccc(OC)c([N+](=O)[O-])c2)c2cc(Br)ccc21 (stereo not drawn) do in these assays?
U2OS ROS induce: 15.1; NOMO-1 viab: 112.9*

Results for CSc1ccc(C(Nc2ccccn2)c2cc(Cl)c3cccnc3c2O)cc1 (stereo not drawn) ?
U2OS ROS induce: inconclusive; NOMO-1 viab: 112.5*
